Assay results from PubChem BioAssay.
The source made the active and inactive calls.

Key:
[1] = system: PRMT1 (protein arginine N-methyltransferase 1); test: PRMT1 binders on small-molecule microarrays, primary screen, biochemical, small-molecule microarray, 635 nm fluorescence (AID 1088); conditions: small-molecule microarray binding, higher = more signal;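 note: binding of Prmt1 protein to compounds spotted on small-molecule microarray slides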
[2] = yeast growth modulation, basal conditions, primary screen, YJM789 clinical isolate, OD600, 24 h (AID 1089);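 note: growth of clinical yeast isolate S. cerevisiae YJM 789 seeded 1000 cells per well; test concentration not given here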; conditions: S. cerevisiae YJM789 growth, higher = more signal, called active from +8 up or from −8 down
[3] = fission yeast growth modulation, primary screen, strain 972, OD600, 24 h, no modulator (AID 1090);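 note: basal condition with compound alone and no growth modifier present; test concentration not given here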; conditions: S. pombe 972 growth, higher = more signal, called active from +8 up or from −8 down
[4] = S. cerevisiae growth modulation with rapamycin, primary screen, strain BY4716, OD600, 96 h (AID 1091); conditions: higher = more signal, called active from +8 up or from −8 down; note: test concentration not given here
[5] = target: Torsin-1A-interacting protein 2 (Homo sapiens) (UniProt Q8NFQ8); test: LULL1 binders on small-molecule microarray, primary screen, cell lysate, human LULL1 lysate, 635/667 nm fluorescence (AID 1092); conditions: hLULL1 lysate binding, 635 nm fluorescence, higher = more signal;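 note: probe is lysate of COS7 cells overexpressing human LULL1; score merges per-feature 667 nm fluorescence with signal-to-noise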
[6] = E. coli growth modulation, two-sided OD650, primary screen, E. coli filamentation project, strain DRC41, 24 h (AID 1093); conditions: OD650, 24 h, higher = more signal, called active from +8 up or from −8 down;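 note: MC1000 strain lacking acrAB efflux and sulA so SOS filamentation is blocked; test concentration not given here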
[7] = small-molecule microarray binders of probe aLefty2, primary screen, biochemical, biotinylated probe, 635/667 nm fluorescence (AID 1094); conditions: higher = more signal;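 note: score merges spot fluorescence near 667 nm with spot signal-to-noise ratio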
[8] = system: Noggin (protein binding on small-molecule microarray); test: Noggin binders on small-molecule microarray, primary screen, biochemical, 635/667 nm fluorescence (AID 1095); conditions: 635 nm fluorescence, higher = more signal;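 note: score merges 667 nm feature fluorescence with signal to noise over triplicate slides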
[9] = target: Neurogenic locus notch homolog protein 3 (Homo sapiens) (UniProt Q9UM47); test: NOTCH3 binders on small-molecule microarray, primary screen, biochemical, 635/667 nm fluorescence (AID 1096); conditions: NOTCH3 binding, 635 nm fluorescence, higher = more signal
[10] = small-molecule microarray binders of probe aEGFR, primary screen, biochemical, biotinylated probe, 635/667 nm fluorescence (AID 1097); conditions: higher = more signal;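 note: probe is a biotinylated anti-EGFR antibody binding compounds printed on slides; score combines fluorescence near 667 nm and signal to noise of each spot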
[11] = system: Plasmodium falciparum Sir2 (PF13_0152, Sir2A); test: pfSir2 binders on small-molecule microarrays, primary screen, biochemical, small-molecule microarray, 635 nm fluorescence (AID 1098); conditions: small-molecule microarray binding, fluorescence 635 nm; higher = more signal;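 note: score merges spot fluorescence intensity with its signal-to-noise ratio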
[12] = small-molecule microarray binders of probe aDKK1, primary screen, biochemical, biotinylated probe, 635/667 nm fluorescence (AID 1099); conditions: higher = more signal;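 note: score merges 667nm spot fluorescence with signal to noise across triplicate slides; reference of the scale not given here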
[13] = small-molecule microarray binders of probe aCHRDL2, primary screen, biochemical, biotinylated probe, 635/667 nm fluorescence (AID 1100); conditions: higher = more signal
[14] = splicing luciferase reporter signal modulators, primary screen, spliceosome inhibition project, cell-based, HEK293, splice +/- reporter (AID 1101); conditions: luminescence, 24 h, higher = more signal, called active from +8 up or from −8 down;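 note: HEK293 cells carrying a splicing-competent luciferase reporter gene; test concentration not given here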
[15] = target: Fibroblast growth factor 10 (Homo sapiens) (UniProt O15520); test: FGF10 binders on small-molecule microarrays, primary screen, biochemical, small-molecule microarray, 635 nm fluorescence (AID 1102); conditions: FGF10 binding, fluorescence 635 nm, higher = more signal
[16] = system: glycogen synthase kinase-3 (GSK3A per assay name; protocol says GSK3B); test: GSK3 binders on small-molecule microarrays, primary screen, biochemical, small-molecule microarray, 635 nm fluorescence, GSK3A (AID 1103); conditions: small-molecule microarray binding, fluorescence 635 nm; higher = more signal; note: the record names both GSK3A and GSK3B
[17] = target: Epidermal growth factor receptor (Homo sapiens) (UniProt P00533); test: EGFR binders on small-molecule microarrays, primary screen, biochemical, small-molecule microarray, 635 nm fluorescence (AID 1104); conditions: EGFR binding, higher = more signal;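 note: score merges 667 nm emission intensity with spot signal to noise over triplicate slides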
[18] = target: Follistatin-related protein 3 (Homo sapiens) (UniProt O95633); test: FSTL3 binders on small-molecule microarrays, primary screen, biochemical, small-molecule microarray, 635 nm fluorescence (AID 1105); conditions: FSTL3 binding, higher = more signal;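 note: score merges emission near 667 nm and signal to noise per printed spot across three slides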
[19] = target: Dickkopf-related protein 1 (Homo sapiens) (UniProt O94907); test: DKK1 binders on small-molecule microarrays, primary screen, biochemical, small-molecule microarray, 635 nm fluorescence scan (AID 1106); conditions: DKK1 binding, higher = more signal;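 note: score merges emission near 667 nm with signal to noise over three replicate slides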
[20] = system: Inhibin beta A chain (activin A); test: INHBA (activin A) binders on microarrays, primary screen, biochemical, small-molecule microarray, 635 nm fluorescence scan (AID 1107); conditions: small-molecule microarray binding, higher = more signal;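 note: mouse activin A protein probed at 4.33 µg/mL on printed slides; score merges bound-protein fluorescence near 667 nm with spot signal-to-noise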

Follistatin-related protein 3 (Homo sapiens), sequence (O95633 whole entry, looked up): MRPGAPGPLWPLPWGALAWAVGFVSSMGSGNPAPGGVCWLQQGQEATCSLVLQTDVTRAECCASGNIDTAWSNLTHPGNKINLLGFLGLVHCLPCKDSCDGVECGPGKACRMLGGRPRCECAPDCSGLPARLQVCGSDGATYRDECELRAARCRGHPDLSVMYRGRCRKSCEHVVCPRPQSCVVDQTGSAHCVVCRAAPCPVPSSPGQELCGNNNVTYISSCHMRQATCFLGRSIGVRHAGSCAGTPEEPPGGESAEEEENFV
Epidermal growth factor receptor (Homo sapiens), sequence (P00533 whole entry, looked up): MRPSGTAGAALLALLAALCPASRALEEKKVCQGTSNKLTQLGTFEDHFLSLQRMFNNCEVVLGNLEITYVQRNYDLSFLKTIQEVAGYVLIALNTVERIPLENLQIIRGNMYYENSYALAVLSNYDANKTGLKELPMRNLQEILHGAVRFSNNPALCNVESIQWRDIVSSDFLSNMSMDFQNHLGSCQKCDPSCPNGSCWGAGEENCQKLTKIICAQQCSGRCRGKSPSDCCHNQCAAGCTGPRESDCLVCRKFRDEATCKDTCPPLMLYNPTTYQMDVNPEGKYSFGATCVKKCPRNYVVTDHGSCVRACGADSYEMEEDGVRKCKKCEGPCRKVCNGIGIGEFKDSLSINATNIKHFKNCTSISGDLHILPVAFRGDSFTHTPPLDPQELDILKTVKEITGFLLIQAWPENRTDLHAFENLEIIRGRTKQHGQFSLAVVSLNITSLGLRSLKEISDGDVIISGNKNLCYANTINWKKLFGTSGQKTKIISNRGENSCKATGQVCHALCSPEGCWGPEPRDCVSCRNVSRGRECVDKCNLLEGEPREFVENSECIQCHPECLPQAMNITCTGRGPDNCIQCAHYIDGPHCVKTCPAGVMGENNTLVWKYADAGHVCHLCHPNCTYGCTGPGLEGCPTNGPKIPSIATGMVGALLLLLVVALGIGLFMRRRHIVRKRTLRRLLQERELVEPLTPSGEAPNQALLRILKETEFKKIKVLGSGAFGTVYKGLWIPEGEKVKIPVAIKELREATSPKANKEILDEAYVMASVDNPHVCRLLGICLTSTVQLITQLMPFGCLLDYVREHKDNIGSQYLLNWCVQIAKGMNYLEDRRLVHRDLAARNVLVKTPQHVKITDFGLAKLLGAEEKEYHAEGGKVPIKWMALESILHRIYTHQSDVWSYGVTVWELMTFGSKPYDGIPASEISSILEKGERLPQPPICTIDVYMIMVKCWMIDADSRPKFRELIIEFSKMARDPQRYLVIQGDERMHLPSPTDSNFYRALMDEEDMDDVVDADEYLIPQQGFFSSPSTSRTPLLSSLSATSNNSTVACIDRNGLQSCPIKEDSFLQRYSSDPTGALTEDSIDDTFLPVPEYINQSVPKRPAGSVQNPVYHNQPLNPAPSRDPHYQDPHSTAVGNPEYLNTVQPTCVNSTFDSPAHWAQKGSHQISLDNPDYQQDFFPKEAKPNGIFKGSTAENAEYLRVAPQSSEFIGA
Neurogenic locus notch homolog protein 3 (Homo sapiens), sequence (Q9UM47 whole entry, looked up): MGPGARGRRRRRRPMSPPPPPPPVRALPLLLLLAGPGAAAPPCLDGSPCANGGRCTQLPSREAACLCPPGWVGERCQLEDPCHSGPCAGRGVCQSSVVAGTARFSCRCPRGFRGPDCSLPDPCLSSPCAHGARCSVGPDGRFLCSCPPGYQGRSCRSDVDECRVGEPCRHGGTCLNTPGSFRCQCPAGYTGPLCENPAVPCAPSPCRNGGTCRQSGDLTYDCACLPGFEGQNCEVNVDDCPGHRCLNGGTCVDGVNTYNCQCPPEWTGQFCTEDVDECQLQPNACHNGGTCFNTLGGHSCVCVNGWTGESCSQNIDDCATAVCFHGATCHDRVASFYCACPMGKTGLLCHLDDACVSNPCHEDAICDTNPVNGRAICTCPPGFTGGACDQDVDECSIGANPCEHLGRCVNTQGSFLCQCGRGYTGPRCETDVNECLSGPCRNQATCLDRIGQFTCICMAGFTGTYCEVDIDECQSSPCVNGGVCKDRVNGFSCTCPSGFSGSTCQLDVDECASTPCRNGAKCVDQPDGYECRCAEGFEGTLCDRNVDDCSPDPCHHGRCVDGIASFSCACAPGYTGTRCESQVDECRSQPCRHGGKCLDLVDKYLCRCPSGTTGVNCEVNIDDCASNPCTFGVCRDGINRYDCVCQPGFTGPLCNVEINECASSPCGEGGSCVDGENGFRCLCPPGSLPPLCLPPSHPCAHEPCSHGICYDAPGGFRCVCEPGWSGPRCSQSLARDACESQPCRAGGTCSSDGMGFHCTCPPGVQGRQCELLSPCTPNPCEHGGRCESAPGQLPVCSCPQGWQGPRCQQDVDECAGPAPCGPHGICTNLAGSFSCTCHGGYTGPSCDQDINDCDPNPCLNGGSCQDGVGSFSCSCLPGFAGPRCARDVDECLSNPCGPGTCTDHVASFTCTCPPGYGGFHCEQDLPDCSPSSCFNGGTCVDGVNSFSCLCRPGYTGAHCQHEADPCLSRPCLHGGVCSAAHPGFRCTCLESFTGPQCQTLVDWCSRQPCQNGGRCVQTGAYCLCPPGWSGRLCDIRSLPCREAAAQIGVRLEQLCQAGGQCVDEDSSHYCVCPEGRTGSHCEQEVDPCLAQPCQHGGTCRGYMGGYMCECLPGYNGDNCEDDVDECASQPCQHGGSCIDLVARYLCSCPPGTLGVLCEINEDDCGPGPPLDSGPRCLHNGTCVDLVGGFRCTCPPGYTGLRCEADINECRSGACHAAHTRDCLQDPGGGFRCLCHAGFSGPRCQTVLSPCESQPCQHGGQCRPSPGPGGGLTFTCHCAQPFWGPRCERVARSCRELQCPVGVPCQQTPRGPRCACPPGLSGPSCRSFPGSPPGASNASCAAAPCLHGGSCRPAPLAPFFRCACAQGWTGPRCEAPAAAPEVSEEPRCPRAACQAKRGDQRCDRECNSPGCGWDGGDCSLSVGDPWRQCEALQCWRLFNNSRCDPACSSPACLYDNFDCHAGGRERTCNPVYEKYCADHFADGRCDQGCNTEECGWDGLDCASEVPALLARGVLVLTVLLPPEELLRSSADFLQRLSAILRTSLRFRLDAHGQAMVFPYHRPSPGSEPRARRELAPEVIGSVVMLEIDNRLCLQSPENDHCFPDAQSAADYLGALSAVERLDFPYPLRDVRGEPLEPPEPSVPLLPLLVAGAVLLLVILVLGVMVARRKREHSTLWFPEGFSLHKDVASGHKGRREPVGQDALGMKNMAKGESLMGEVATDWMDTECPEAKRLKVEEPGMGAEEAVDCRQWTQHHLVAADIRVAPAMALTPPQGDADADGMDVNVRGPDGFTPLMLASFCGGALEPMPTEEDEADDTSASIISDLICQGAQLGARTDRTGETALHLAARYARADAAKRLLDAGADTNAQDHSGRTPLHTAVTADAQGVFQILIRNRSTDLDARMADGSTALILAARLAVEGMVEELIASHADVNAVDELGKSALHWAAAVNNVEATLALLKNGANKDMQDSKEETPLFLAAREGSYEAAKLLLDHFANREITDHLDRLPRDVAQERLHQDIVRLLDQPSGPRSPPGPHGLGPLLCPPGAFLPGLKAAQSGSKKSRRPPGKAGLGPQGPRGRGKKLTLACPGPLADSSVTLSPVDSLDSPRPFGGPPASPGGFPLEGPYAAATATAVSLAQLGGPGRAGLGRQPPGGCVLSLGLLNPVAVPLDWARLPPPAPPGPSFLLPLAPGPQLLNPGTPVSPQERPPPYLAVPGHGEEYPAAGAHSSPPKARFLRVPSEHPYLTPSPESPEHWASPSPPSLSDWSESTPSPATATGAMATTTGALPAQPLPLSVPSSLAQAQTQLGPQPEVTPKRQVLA
Dickkopf-related protein 1 (Homo sapiens), sequence (O94907 whole entry, looked up): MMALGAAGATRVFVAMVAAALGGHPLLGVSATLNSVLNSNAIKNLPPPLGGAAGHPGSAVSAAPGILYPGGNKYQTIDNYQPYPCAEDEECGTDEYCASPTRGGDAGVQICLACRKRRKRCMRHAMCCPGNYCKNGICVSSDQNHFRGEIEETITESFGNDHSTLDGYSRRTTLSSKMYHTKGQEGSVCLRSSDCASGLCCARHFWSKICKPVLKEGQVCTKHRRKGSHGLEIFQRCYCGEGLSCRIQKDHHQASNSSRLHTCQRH
Torsin-1A-interacting protein 2 (Homo sapiens), sequence (Q8NFQ8 whole entry, looked up): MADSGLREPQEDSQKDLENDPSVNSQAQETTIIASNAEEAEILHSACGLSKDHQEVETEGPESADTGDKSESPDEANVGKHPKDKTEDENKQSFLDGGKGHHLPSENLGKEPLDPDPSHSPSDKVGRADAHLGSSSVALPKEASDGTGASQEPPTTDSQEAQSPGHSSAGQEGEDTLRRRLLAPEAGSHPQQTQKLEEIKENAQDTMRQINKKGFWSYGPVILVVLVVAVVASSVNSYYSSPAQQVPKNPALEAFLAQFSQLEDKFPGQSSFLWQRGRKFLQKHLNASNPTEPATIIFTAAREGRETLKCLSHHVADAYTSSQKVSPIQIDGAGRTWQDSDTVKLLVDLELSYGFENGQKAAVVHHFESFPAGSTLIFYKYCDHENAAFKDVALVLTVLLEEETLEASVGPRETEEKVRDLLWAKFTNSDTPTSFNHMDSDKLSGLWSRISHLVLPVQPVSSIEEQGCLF
Fibroblast growth factor 10 (Homo sapiens), sequence (O15520 whole entry, looked up): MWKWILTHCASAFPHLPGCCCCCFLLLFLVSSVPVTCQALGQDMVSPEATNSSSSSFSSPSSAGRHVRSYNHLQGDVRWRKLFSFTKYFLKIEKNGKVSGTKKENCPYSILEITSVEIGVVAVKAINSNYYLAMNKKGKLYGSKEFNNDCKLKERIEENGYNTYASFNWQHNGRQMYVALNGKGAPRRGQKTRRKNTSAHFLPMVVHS

Structure (SMILES)	composite z-score [1]	z-score [2]	z-score [3]	z-score [4]	composite z-score [5]	z-score [6]	composite z-score [7]	composite z-score [8]	composite z-score [9]	composite z-score [10]	composite z-score [11]	composite z-score [12]	composite z-score [13]	z-score [14]	composite z-score [15]	composite z-score [16]	composite z-score [17]	composite z-score [18]	composite z-score [19]	composite z-score [20]
COCCOC(=O)N1C(=O)[C@@]2(c3cc(C#CC4(O)CCCCCC4)ccc31)[C@H](C(=O)N1CCCCCCC1)[C@H]1C(=O)O[C@H](c3ccccc3)[C@H](c3ccccc3)N1[C@@H]2c1ccc(O)cc1	1.56	-0.971 (inactive)	-1.1 (inactive)	0.772 (inactive)	2.86	2.34 (inactive)	0.873	0.906	0.995	0.67	1.26	2.22	1.55	-0.0148 (inactive)	0.808	1.11	0.251	1.34	0.716	1.89
CO[C@H]1COC(=O)[C@H](C)COC(=O)[C@H](Cc2ccccc2)NC(=O)CC=C[C@H]1C	-0.0111	0.43 (inactive)	-0.854 (inactive)	-0.798 (inactive)	-0.826	0.195 (inactive)	0.0128	0.952	-0.447	-0.139	1.01	-0.345	-1.3	-0.857 (inactive)	0.245	-0.232	0.843	1.31	1.68	1.26
COC(=O)[C@H]1[C@@H]2COc3ccccc3[C@H]2N[C@H]1C(=O)OC	0.213	-0.501 (inactive)	-8.98 (active)	0.265 (inactive)	0.584	0.694 (inactive)	0.0111	0.208	0.422	-0.152	0.0829	-0.0995	0.0399	-0.685 (inactive)	0.348	0.332	0.261	0.327	0.0008	0.0992
COc1cc(Cc2cc3c(c(CCc4ccccc4)n2)[Si](C(C)C)(C(C)C)OC3)cc(OC)c1OC	0.735	0.238 (inactive)	-0.226 (inactive)	0.0563 (inactive)	-0.244	-1.02 (inactive)	-0.184	0.684	0.483	0.286	-0.132	-0.106	-0.471	-0.212 (inactive)	0.367	-0.034	0.0831	0.499	0.164	0.679
O=C1O[C@H](c2ccccc2)[C@H](c2ccccc2)N2[C@H]1[C@@H](C(=O)NC[C@H](O)c1ccccc1)[C@]1(C(=O)Nc3ccc(C#CC4(O)CCCCCC4)cc31)[C@H]2c1ccc(OCCO)cc1	1.32	1.93 (inactive)	-0.538 (inactive)	4.16 (inactive)	2.72	3.35 (inactive)	0.159	0.423	0.868	0.0301	1.03	0.539	0.713	-0.717 (inactive)	0.599	0.563	0.0371	0.411	0.0407	0.0385
COc1cc(CO)cc(I)c1O[C@H]1C=C(C(=O)NCCO)C[C@@H](NCCc2c[nH]c3ccccc23)[C@@H]1O	1.39	0.004 (inactive)	-12.4 (active)	-2.09 (inactive)	0.499	2.12 (inactive)	0.341	0.947	0.705	0.192	1	0.27	0.375	-1.01 (inactive)	1.06	0.433	0.666	1.05	0.4	1.22
COc1ccc(-c2ccccc2[C@@H]2N[C@H](C(=O)O)CC[C@H]2C)cc1	-0.408	-0.306 (inactive)	-0.572 (inactive)	0.492 (inactive)	0.47	0.189 (inactive)	-0.05	0.412	0.412	0.0068	0.0888	-0.267	-0.519	-1.21 (inactive)	0.262	0.387	0.418	0.336	0.526	0.135
O=C1C2C=CC(C(O)C(c3ccccc3)c3ccccc3)N(Nc3ccc([N+](=O)[O-])cc3)C2C(=O)N1c1ccccc1 (stereo not given)	1.38	0.384 (inactive)	1.86 (inactive)	2.85 (inactive)	3.67	-0.07 (inactive)	0.109	-0.181	1.07	0.121	0.375	0.569	0.767	0.597 (inactive)	1.04	1.32	0.66	0.955	0.331	0.814
O=C1C[C@@](C(=O)NCCN2CCOCC2)(c2ccc([N+](=O)[O-])cc2)[C@@H](c2ccc(CO)cc2)N1C1CCCCC1	1.55	0.406 (inactive)	-0.824 (inactive)	-0.468 (inactive)	3.07	1.48 (inactive)	0.138	0.515	1.12	0.23	1.2	0.653	1.02	0.281 (inactive)	0.798	1.02	0.789	0.662	-0.0544	0.64
C=C(CCCC)/C(=C/C[C@H](OC(=O)c1ccncc1)c1cccc(OCCO)c1)c1cc(C(=O)OC)ccc1OC	1.4	0.15 (inactive)	-0.323 (inactive)	2.82 (inactive)	1.23	1.94 (inactive)	-0.174	1.08	0.966	-0.112	0.169	-0.166	-0.0107	-1.37 (inactive)	1.04	0.174	-0.218	0.611	0.347	0.868
